Source: PubChem BioAssay (several laboratories)
This is a sample that favours compounds with a hit; in the whole collection about 4.6% have one here.
AHR act: human AHR activation | AHR-responsive luciferase reporter cells, luminescence | activation, % at 5 µM | hit rate 2.5% among 320,000 | AID 2796; in the data active = activation above about 47%;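 also: 0% = vehicle wells and 100% = reference agonist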
GAA850 FXN act: frataxin GAA850 promoter activation | HEK293 lucGAA850 FXN promoter luciferase reporter, 24 h; percent of 10 µM SAHA response | activation, % at 6 µM | hit rate 0.56% among 360,000 | AID 540364;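 active = activation above the average of all compounds screened plus 3 SD, cutoff fixed separately per campaign, cut at about 7.5% in these data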;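 also: 0% = DMSO wells and 100% = 10 µM SAHA wells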
HSF-1 act: increases HSF-1 driven luciferase reporter signal | NIH3T3-HGL HSF-1 luciferase reporter, MG132, 8 h; 100% = twice DMSO control signal | activation, % at 9 µM | hit rate 1.7% among 300,000 | AID 504408;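 active = mean replicate activation of at least 50% with a set share of replicates each reaching 50%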;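 also: 0% = median of the neutral control wells and 100% = twice that signal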
HSF1 inh: HSF1 inhibition | NIH3T3-HGL HSE-luciferase, MG132-induced, luminescence 8 h; hits give low values | activity change, negative = inhibition, % at 7.5 µM (by protocol) | hit rate 0.77% among 300,000 | AID 2098;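 active = more than half of replicate wells show activity change below -50%, luminescence cut by over half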;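 also: luciferase reports HSF-1 transcriptional activity via heat shock element; 0% = median of DMSO wells and -100% = zero luminescence signal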
The depositor's hits bear a star; . = no result given.

SMILES | AHR act | GAA850 FXN act | HSF-1 act | HSF1 inh
C=CCN=C1NN=C(c2ccc3c(c2)OCCO3)CS1 | -3 | -3 | -63 | -56*
O=C(OCCCN1CCOCC1)c1ccc(O)c(O)c1 | 2 | 4 | -73 | -65*
CCOC(=O)c1c(C)c(C(=O)Nc2ccc3c(c2)OCO3)c(C)n1C | 38 | 0 | 71* | 36
C[n+]1ccccc1/C=C/c1cc(Br)ccc1O | 60* | 2 | 44 | 8
CCC(C)C(CO)NCCCn1cnc2c(OC)ncnc21 (configuration not stated) | . | -1 | . | .
CC(C)CN(C(=O)CSc1nnc2ccccn12)c1c(N)n(CC(C)C)c(=O)[nH]c1=O | 1 | 2 | -10 | -5
O=C(Cn1nnc(-c2ccc(N3CCOCC3)cc2)n1)N1CCOCC1 | 5 | . | -10 | 3
c1ccc2c(c1)CCN(c1ncnc3nc[nH]c13)C2 | 3 | 3 | -1 | 1
O=C(O)CCC(=O)c1c[nH]c2ccccc12 | 7 | 1 | 0 | 1
Cc1cc(N2CCOCC2)n2ncc(-c3ccccc3)c2n1 | 46 | -3 | -69 | -61*
O=C1c2ccccc2C(=O)c2c1oc(C(F)(F)F)c2C(=O)c1ccccc1 | 11 | 0 | -80 | -78*
C=CCn1c(O)c(C2=c3ccccc3=NC2=O)s/c1=N/c1nccs1 | 59* | -1 | 15 | 0
c1ccc(COc2cccc(CN3CCN(c4ccccn4)CC3)c2)cc1 | 4 | -1 | -63 | -55*
COc1cc(/C=N/NC(=O)CCn2c3ccccc3c3ccccc32)cc(OC)c1OC | 13 | 2 | 7 | -4
CCOc1cc(CNC)ccc1OCC(=O)NC(C)(C)C | -4 | 1 | -17 | -8
CCSc1nc(-c2cccs2)nc2ccccc12 | 5 | 1 | -42 | -28
CN(Cc1ccc(OCC(O)CN2CCCCC2)cc1)Cc1ccnc2ccccc12 (configuration not stated) | . | -1 | 3 | -6
COc1ccc(-c2noc(-c3ccc(Cl)cc3[N+](=O)[O-])n2)cc1OC | 17 | 2 | 53* | 25
Cc1ccnc(N2CCCC(C(=O)Nc3ccc(C)c(C)c3)C2)n1 (configuration not stated) | 7 | -1 | 60* | 25
Cc1cc(NC(=O)CCS(=O)(=O)c2nc(-c3ccccc3)cc(C(F)(F)F)n2)no1 | 5 | 4 | . | .
Cc1cccc2sc(NC(=O)C3CC3)nc12 | . | 1 | 10 | 9
O=C(Nc1ccc2c(c1)OCO2)c1cccc(Cl)c1 | 49* | 1 | 31 | 24
O=C(CCCNC(=O)c1ccc(Cl)cc1)Nc1ccc(Br)cc1 | 71* | 4 | 5 | 13
Cc1csc(NC(=O)c2nc3nc(C)cc(C)n3n2)n1 | 38 | 5 | 61* | 18
Oc1ccccc1-c1nc2ccccc2nc1-c1ccccc1 | 12 | 2 | -16 | 2
SMILES | AHR act | GAA850 FXN act | HSF-1 act | HSF1 inh
C=C(C)c1cccc(C(C)(C)NC(=O)Nc2ccccc2OCC)c1 | 10 | -4 | 41 | 30
S=C(NCCc1ccccc1)N1CCN(Cc2ccc(Cl)c(Cl)c2)CC1 | 2 | 3 | -70 | -62*
COc1cc[n+]([O-])cc1[N+](=O)[O-] | . | 1 | . | .
COC(=O)c1cc(-c2cccs2)[nH]n1 | 1 | 1 | 10 | 10
Cc1c(/C=N\NC(=O)C2COc3ccccc3O2)c2ccccc2n1C (configuration not stated) | 51* | 0 | -18 | -19
Cc1cc2occ(CC(=O)Nc3nnc(C4CC4)s3)c2cc1C | 1 | 0 | . | .
CCCc1ccc(OCc2nc(-c3ccc(NC(=O)c4cccs4)cc3)no2)cc1 | 3 | 7 | 58* | 43
COc1ccc2[nH]c(=O)c(CN(Cc3cccs3)S(=O)(=O)c3c(C)ccc4nsnc34)cc2c1 | 2 | -5 | -69 | -64*
COc1ccccc1CNC(=O)COC(=O)c1ccc(C)s1 | 0 | -2 | . | .
CN(C)/C=N/c1nc2nccc(-c3cccnc3)n2n1 | 58* | 0 | -5 | -7
O=C(Nc1ccc(C2SCCS2)cc1)c1ccccc1 | 4 | 3 | 54* | 31
O=C(Cn1ccc([N+](=O)[O-])n1)NCC1CCCO1 (configuration not stated) | . | -2 | 1 | -2
Cc1ccc(-c2[nH]c3ccccc3c2SCCNC(=O)c2cc3ccccc3oc2=O)cc1 | 9 | 2 | -10 | -2
